Synaptosome phagocytic index data for 40 compounds are collected here from the supplement of paper PMC12339681.

Counter-ions that a name gives are not always drawn.

This assay deals with PBMC-derived induced microglia-like cells (piMGLC). Put plainly: synaptosome phagocytic index relative to DMSO control (fraction of DMSO); higher = more phagocytosis. The settings on record: concentration: 10 uM (2 uM for compounds listed in Table S2); pretreatment time: 24 h; assay time: 3 h. The method, then: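 PBMC-derived induced microglia-like cells (piMGLCs) in 96-well plates were pretreated for 24 h with CNS-penetrant library compounds (MedChemExpress HY-L028), mostly at 10 uM; Table S2 lists 9 compounds at 2 uM. pHrodo-Red-labelled human iPSC-neuron synaptosomes (3 ug/well) were then added for 3 h, and cells were fixed and imaged by confocal microscopy. Phagocytic index (synaptosome area / cell count, CellProfiler) is a mean over 3 replicate wells on different plates, normalized to the DMSO control. Compounds leaving <10% of DMSO cell count were marked toxic and given no value.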
With `Nc1nc2c(ncn2COCCO)c(=O)[nH]1` [Acyclovir], the synaptosome phagocytic index is 0.731. Consider `CCc1c(C)[nH]c2c1C(=O)C(CN1CCOCC1)CC2` (stereo not given) [Molindone_(hydrochloride)], for which the synaptosome phagocytic index stood at 0.64. With `CC#Cc1cncc(-c2ccc3c(c2)[C@@]2(N=C(C)C(N)=N2)[C@]2(CC[C@H](OC)CC2)C3)c1` [Lanabecestat], the synaptosome phagocytic index was 1.03. Consider `C[N+](C)(C)CCO.[Cl-]` [Choline_(chloride)], for which the synaptosome phagocytic index amounted to 0.799. The value for `Cc1cc2c(s1)Nc1ccccc1N=C2N1CCN(C)CC1` [Olanzapine] was 0.345; that for `CC(C)(O/N=C(\C(=O)N[C@@H]1C(=O)N2C(C(=O)[O-])=C(C[n+]3ccccc3)CS[C@H]12)c1csc(N)n1)C(=O)O` [Ceftazidime] was 1.05; that for `C[C@H](Cn1cnc2c(N)ncnc21)OCP(=O)(O)O` [Tenofovir] was 0.906. `C=C[C@H]1CN2CC[C@H]1C[C@@H]2[C@@H](O)c1ccnc2ccc(OC)cc12` [Quinidine]: the synaptosome phagocytic index stood at 0.962.

On to `COCCOC(=O)C1=C(C)NC(C)=C(C(=O)OC(C)C)C1c1cccc([N+](=O)[O-])c1` (stereo not given) [Nimodipine], for which the synaptosome phagocytic index came out at 0.85. Turning to `O=C1c2cccc3c2[C@H](CCC3)CN1[C@@H]1CN2CCC1CC2` [Palonosetron_(Hydrochloride)], the synaptosome phagocytic index was 0.526. On to `CC[C@@]12C=C(C(=O)O)n3c4c(c5ccccc53)CCN(CCC1)[C@H]42` [Apovincaminic_acid_(hydrochloride_salt)], for which the synaptosome phagocytic index was 0.745. As for `N[C@H]1CONC1=O` [L-Cycloserine], the synaptosome phagocytic index amounted to 0.883.

Consider `CC(C(=O)O)c1cccc(C(=O)c2ccccc2)c1` (stereo not given) [Ketoprofen], for which the synaptosome phagocytic index is 0.731. With `NC(=O)c1cnccn1` [Pyrazinamide], the synaptosome phagocytic index amounted to 1.21. As for `CC(C)(Sc1cc(C(C)(C)C)c(O)c(C(C)(C)C)c1)Sc1cc(C(C)(C)C)c(O)c(C(C)(C)C)c1` [Probucol], the synaptosome phagocytic index is 0.859. Take `O=C(Oc1ccccc1C(=O)O)c1ccccc1O` [Salsalate]: the synaptosome phagocytic index turned out to be 0.409. In the case of `OC(CCN1CCCCC1)(c1ccccc1)C1CCCCC1` (stereo not given) [Trihexyphenidyl_(hydrochloride)] it was 1.24. Take `C[C@]12C=CC(=O)C=C1CC[C@@H]1[C@@H]2C(=O)C[C@@]2(C)[C@H]1CC[C@]2(O)C(=O)CO` [Prednisone]: the synaptosome phagocytic index stood at 0.718. As for `CN(C)C(=O)c1cc2cnc(Nc3ccc(N4CCNCC4)cn3)nc2n1C1CCCC1` [Ribociclib_hydrochloride], the synaptosome phagocytic index amounted to 0.332. In the case of `CC[C@@]1(O)C(=O)OCc2c1cc1n(c2=O)Cc2cc3c(CN(C)C)c(O)ccc3nc2-1` [Topotecan_(Hydrochloride)] it was 0.354; in that of `CC(C)NCC(O)COc1cccc2ccccc12` (stereo not given) [Propranolol_(hydrochloride)], 1.1. Consider `O=C1Nc2ccc(Cl)cc2[C@@](C#CC2CC2)(C(F)(F)F)O1` [Efavirenz], for which the synaptosome phagocytic index came to 0.473. In the case of `NC(=O)c1ccc(OCCCN2CC3CCCC3C2)cc1` (stereo not given) it was 0.933; in that of `COc1cc2nc(C3CC3)nc(N3CCN(c4ccccc4OC)CC3)c2cc1OC`, 0.0572.

Turning to `C[C@@H](NC(=O)c1ccc(F)cc1)c1ccc2c(c1)CCN2C(=O)C1CCOCC1`, the synaptosome phagocytic index was determined as 0.908. In the case of `CCOC(=O)C1=C(C)NC(C)=C(C(=O)OC)C1c1cccc(Cl)c1Cl` (stereo not given) [Felodipine], the synaptosome phagocytic index turned out to be 1.04. In the case of `O=c1c(-c2ccc(O)cc2)coc2cc(O)cc(O)c12` [Genistein], the synaptosome phagocytic index was found to be 0.792. With `O=C(NCc1ccc(F)cc1)N1CCN2C(=O)OC(c3ccccc3)(c3ccccc3)C2C1` (stereo not given), the synaptosome phagocytic index was found to be 0.552. With `CCN(CC)C(=O)[C@@]1(c2ccccc2)C[C@H]1CN` [Milnacipran_((1S-cis)_hydrochloride)], the synaptosome phagocytic index stood at 0.67. For `CC1(C)S[C@@H]2[C@H](NC(=O)[C@H](NC(=O)N3CCN(S(C)(=O)=O)C3=O)c3ccccc3)C(=O)N2[C@H]1C(=O)O` [Mezlocillin_(sodium)], the synaptosome phagocytic index turned out to be 0.977. `Cn1cc2cc(C(F)(F)c3nnc4ccc(-c5cnn(C6CC6)c5)nn34)c(F)cc2n1` [Bozitinib]: the synaptosome phagocytic index came out at 0.851. In the case of `COC(=O)/C=C/c1ccc(O)c(OC)c1` [Ferulic_acid_methyl_ester], the synaptosome phagocytic index turned out to be 0.783. With `CC(C)c1ccc(CC(=O)N2CCN(c3ccc(C#N)nn3)CC2)cc1`, the synaptosome phagocytic index is 0.943. In the case of `CCCN(CCC)S(=O)(=O)c1ccc(C(=O)O)cc1` [Probenecid], the synaptosome phagocytic index came out at 0.701.

Turning to `NC1=N[C@@]2(c3cc(NC(=O)c4ccc(F)cn4)ccc3F)COC[C@H]2CS1`, the synaptosome phagocytic index is 1.35. Consider `CC(C)c1nc(CN(C)C(=O)N[C@H](C(=O)N[C@@H](Cc2ccccc2)C[C@H](O)[C@H](Cc2ccccc2)NC(=O)OCc2cncs2)C(C)C)cs1` [Ritonavir], for which the synaptosome phagocytic index is 0.742.

`CCN(C(=O)c1c(O)c2c(Cl)cccc2n(C)c1=O)c1ccccc1` [Laquinimod]: the synaptosome phagocytic index was 0.888. Regarding `O=C(c1ccc(F)cc1)N1CCC[C@H](c2nc(-c3ccc(F)cc3)no2)C1`, the synaptosome phagocytic index came to 0.938.

Take `Cn1cc(-c2ccncc2)c(-c2ccc(OCc3ccc4ccccc4n3)cc2)n1` [Mardepodect_(hydrochloride)]: the synaptosome phagocytic index came out at 0.503. `CS(=O)(=O)c1ccc(C(=O)Nc2ccc(Cl)c(-c3ccccn3)c2)c(Cl)c1` [Vismodegib]: the synaptosome phagocytic index came to 0.948.
